Test results: the supplement of paper PMC13380429

What was measured:
[1] = tested on: Vero E6 infected with SARS-CoV-2; test: morphology score (similarity to uninfected cells); higher = more like uninfected cells; settings: 24 h
[2] = tested on: Vero E6 infected with SARS-CoV-2; test: SARS-CoV-2 infection rate relative to infected DMSO; higher = more infection, active = 60 or less; settings: 24 h

SMILES	morphology score [1]	SARS-CoV-2 infection rate [2]
CC(C)[C@H](CO)Nc1nc(Nc2ccc(C(=O)O)c(Cl)c2)c2ncn(C(C)C)c2n1 [purvalanol-B] (10 µM)	-0.00736	101% (inactive)
CCOC(=O)N1CCC(=C2c3ccc(Cl)cc3CCc3cccnc32)CC1 [loratadine] (10 µM)	0.221	90% (inactive)
O=P1(N(CCCl)CCCl)NCCCO1 (stereo unspecified) [cyclophosphamide] (10 µM)	0.0658	97.5% (inactive)
Cc1cc(C(=O)Nc2cc(Oc3ccc4nc(NC(=O)C5CC5)cn4n3)ccc2C)n(C)n1 (10 µM)	0.227	102% (inactive)
CC(C)(N)CC12CC3CC(CC(C3)C1)C2 [somantadine] (10 µM)	0.178	96% (inactive)
CC(C)C(=O)c1c(C(C)C)nn2ccccc12 [ibudilast] (10 µM)	0.0924	97% (inactive)
Cc1sc2c(c1C)C(c1ccc(Cl)cc1)=N[C@@H](CC(N)=O)c1nnc(C)n1-2 (0.833333 µM)	-0.0333	104% (inactive)
NC(=O)N1c2ccccc2C=Cc2ccccc21 [carbamazepine] (10 µM)	-0.0216	108% (inactive)
O=C1NC(=O)C(=Cc2ccc(-c3ccc(F)cc3)o2)S1 (stereo in doubt) (10 µM)	0.0111	112% (inactive)
COc1ccc(-c2sc(NC(=O)C(C)(C)C)nc2C)cc1S(=O)(=O)Nc1ccc(O)cc1 [PI4KIII-beta-inhibitor-1] (10 µM)	0.325	66% (inactive)
Cc1ccc2c(=O)c3ccccc3n(CCCN)c2c1C (10 µM)	-0.144	110% (inactive)
Nc1ncn([C@@H]2O[C@H](CO)[C@@H](O)[C@H]2O)c(=O)n1 [azacitidine] (0.833333 µM)	-0.0243	100% (inactive)
CC(=O)N1CCN(C)CC1 [1-acetyl-4-methylpiperazine] (10 µM)	-0.0421	102% (inactive)
COC(=O)c1ccc(O)cc1 [methylparaben] (10 µM)	-0.112	114% (inactive)
COc1cc(Br)c(Nc2nc(-c3c(C)nc4ncccn34)cs2)c(Br)c1 (10 µM)	-0.31	114% (inactive)
CC(C)(S)C(=O)N[C@@H](CS)C(=O)O [bucillamine] (10 µM)	-0.0447	107% (inactive)
CC(N)C12CC3CC(CC(C3)C1)C2 (stereo unspecified) [rimantadine] (10 µM)	0.136	102% (inactive)
N[C@@H](CC(=O)Nc1ccc(Oc2cc(F)c(F)cc2Br)cc1)C(=O)O (10 µM)	0.233	98% (inactive)
CN1c2cc3c(cc2N=C(c2ccc(C(=O)O)cc2)c2ccccc21)C(C)(C)CCC3(C)C (0.833333 µM)	-0.141	107% (inactive)
COc1nc(C)cnc1NS(=O)(=O)c1cccnc1-c1ccc(-c2nnco2)cc1 [zibotentan] (10 µM)	0.109	120% (inactive)
O=S(=O)(N[C@H]1CC[C@@](c2cc(F)ccc2F)(S(=O)(=O)c2ccc(Cl)cc2)CC1)C(F)(F)F (10 µM)	0.0636	104% (inactive)
CCCCCCNC(=O)Nc1ccc(S(=O)(=O)Nc2ccc(CCNC[C@H](O)COc3ccc(O)cc3)cc2)cc1 (10 µM)	-0.167	112% (inactive)
C#C[C@]1(O)CC[C@H]2[C@@H]3CCC4=CC(=NO)CC[C@@H]4[C@H]3CC[C@@]21CC (mixture of isomers) [norelgestromin] (10 µM)	-0.0918	108% (inactive)
C[C@]12CCC(=O)C=C1CC[C@@H]1[C@@H]2CC[C@@]2(C)[C@H]1CC[C@]2(C)O [17-alpha-Methyltestosterone] (10 µM)	0.0827	108% (inactive)
CN1c2ccccc2C(=O)N2CCc3c([nH]c4ccccc34)C21 (stereo in doubt) [evodiamine] (10 µM)	-0.093	100% (inactive)
C[C@H]1CCC/C=C/[C@@H]2C[C@H](O)C[C@H]2[C@H](O)/C=C/C(=O)O1 [brefeldin-A] (0.833333 µM)	0.0397	107% (inactive)
CCCCCCCCCCCCCCCC[N+](C)(C)Cc1ccccc1 [benzyldimethylhexadecylammonium] (10 µM)	0.298	80% (inactive)
Cc1ccc2nc(N)[nH]c(=O)c2c1Sc1ccncc1 [nolatrexed] (10 µM)	-0.166	108% (inactive)
